# In ChEMBL document CHEMBL5606458, “ASAP - ZIKV NS2B-NS3 protease fluorescence single point” (2024):
# The whole screen tested about 2,700 compounds, of which about 160 (5.9%) showed an effect of 50% or more. This excerpt belongs to a sample that is enriched for strong results.
# Molecular target: Nonstructural protein 3 (Zika virus) (UniProt A0A024AXB9)
# [1] = PRVABC59, Concentration 50.0 uM, Number of replicates 1.0
# Sequence of Nonstructural protein 3 (Zika virus) (A0A024AXB9 as listed by the source): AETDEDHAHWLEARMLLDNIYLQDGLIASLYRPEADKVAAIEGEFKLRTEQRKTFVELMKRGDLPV
structure (smiles),measurement,setting,value
NCc1ccc(/C=C/C(=O)C(=O)N2CCOCC2)cc1,inhibition,"PRVABC59, Concentration 49.5 uM, Number of replicates 2.0, Standard deviation 0.6564199696429821 %",37.2%
same,inhibition,"PRVABC59, Concentration 99.01 uM, Number of replicates 2.0, Standard deviation 0.38644007072414227 %",58.8%
same,inhibition,"PRVABC59, Concentration 198.0 uM, Number of replicates 2.0, Standard deviation 0.034408012774717715 %",79%
CN(C)c1ccc(/C=C/C(=O)C(=O)N2CCOCC2)cc1,inhibition,"PRVABC59, Concentration 49.5 uM, Number of replicates 2.0, Standard deviation 0.8258165831779674 %",41.6%
same,inhibition,"PRVABC59, Concentration 99.01 uM, Number of replicates 2.0, Standard deviation 0.46055378654400303 %",57.5%
same,inhibition,"PRVABC59, Concentration 198.0 uM, Number of replicates 2.0, Standard deviation 1.0005081895850734 %",76.2%
O=C(/C=C/c1ccc(N2CCNCC2)cc1)C(=O)N1CCOCC1,inhibition,"PRVABC59, Concentration 49.5 uM, Number of replicates 2.0, Standard deviation 0.677594356674037 %",0.889%
same,inhibition,"PRVABC59, Concentration 99.01 uM, Number of replicates 2.0, Standard deviation 0.8893426734771035 %",5.61%
same,inhibition,"PRVABC59, Concentration 198.0 uM, Number of replicates 2.0, Standard deviation 1.259902148857129 %",13.4%
COc1cc(Cc2c(-c3ccc(F)cc3)noc2C)nc(N2CCNCC2)n1,inhibition,"PRVABC59, Concentration 49.5 uM, Number of replicates 2.0, Standard deviation 1.339595433070256 %",48.7%
same,inhibition,"PRVABC59, Concentration 99.01 uM, Number of replicates 2.0, Standard deviation 0.7981008155972035 %",67.2%
same,inhibition,"PRVABC59, Concentration 198.0 uM, Number of replicates 2.0, Standard deviation 0.25862115465775987 %",83.1%
COc1cc(Cc2ccnc(N3CCNCC3)c2)nc(N2CCNCC2)n1,inhibition,"PRVABC59, Concentration 49.5 uM, Number of replicates 2.0, Standard deviation 1.782469122426121 %",19.2%
same,inhibition,"PRVABC59, Concentration 99.01 uM, Number of replicates 2.0, Standard deviation 1.2150848760245847 %",30.9%
same,inhibition,"PRVABC59, Concentration 198.0 uM, Number of replicates 2.0, Standard deviation 1.1140443816280838 %",44%
COc1cc(Cc2ccc3[nH]ncc3c2)nc(N2CCNCC2)n1,inhibition,"PRVABC59, Concentration 49.5 uM, Number of replicates 2.0, Standard deviation 0.053655972727460886 %",4.68%
same,inhibition,"PRVABC59, Concentration 99.01 uM, Number of replicates 2.0, Standard deviation 0.44117163102560114 %",11%
same,inhibition,"PRVABC59, Concentration 198.0 uM, Number of replicates 2.0, Standard deviation 0.2881536199967374 %",21.6%
CC(C)(C)OC(=O)N[C@H](C(=O)Nc1cccc(CN)c1)c1ccc(OCc2ccccc2)cc1,inhibition,"PRVABC59, Concentration 49.5 uM, Number of replicates 2.0, Standard deviation 0.15500599357942563 %",7.17%
same,inhibition,"PRVABC59, Concentration 99.01 uM, Number of replicates 2.0, Standard deviation 1.1863939989566727 %",43.6%
same,inhibition,"PRVABC59, Concentration 198.0 uM, Number of replicates 2.0, Standard deviation 0.6438743701278353 %",80.9%
CC(C)(C)OC(=O)N[C@H](C(=O)Nc1ccc(CN)cc1)c1ccc(OCc2ccccc2)cc1,inhibition,"PRVABC59, Concentration 49.5 uM, Number of replicates 2.0, Standard deviation 0.6279742186460096 %",5.64%
same,inhibition,"PRVABC59, Concentration 99.01 uM, Number of replicates 2.0, Standard deviation 1.57987158185777 %",32.3%
same,inhibition,"PRVABC59, Concentration 198.0 uM, Number of replicates 2.0, Standard deviation 0.42725710187082055 %",70.3%
CC(C)Nc1nc2ccc(C(=O)Nc3nnnn3-c3ccccn3)cc2[nH]1,inhibition,"PRVABC59, Concentration 50.0 uM, Number of replicates 2.0, Standard deviation 0.2871029833570578 %",13.5%
same,inhibition,"PRVABC59, Concentration 100.0 uM, Number of replicates 2.0, Standard deviation 0.2358348824788301 %",30.1%
same,inhibition,"PRVABC59, Concentration 200.0 uM, Number of replicates 2.0, Standard deviation 0.2742876440114413 %",66.8%
CC(C)Nc1nc2ccc(C(=O)Nc3ccc4cn[nH]c4n3)cc2[nH]1,inhibition,"PRVABC59, Concentration 49.5 uM, Number of replicates 2.0, Standard deviation 0.40894109303235027 %",7.41%
same,inhibition,"PRVABC59, Concentration 99.01 uM, Number of replicates 2.0, Standard deviation 0.19020569275657198 %",13.2%
same,inhibition,"PRVABC59, Concentration 198.0 uM, Number of replicates 2.0, Standard deviation 0.6447955316488895 %",25.2%
CCn1ccnc(N2CC[C@@H](C(=O)NC)C2)c1=O,inhibition,"PRVABC59, Concentration 49.5 uM, Number of replicates 2.0, Standard deviation 1.330415175115007 %",6.78%
same,inhibition,"PRVABC59, Concentration 99.01 uM, Number of replicates 2.0, Standard deviation 0.8792533922931717 %",13.1%
same,inhibition,"PRVABC59, Concentration 198.0 uM, Number of replicates 2.0, Standard deviation 1.1945536288283818 %",25%
c1ccc2c([C@H]3CCN(CC[C@H]4CCOC4)C3)c[nH]c2c1,inhibition,"PRVABC59, Concentration 49.5 uM, Number of replicates 2.0, Standard deviation 1.796591735840356 %",1.3%
same,inhibition,"PRVABC59, Concentration 99.01 uM, Number of replicates 2.0, Standard deviation 1.8008191859181881 %",8.43%
same,inhibition,"PRVABC59, Concentration 198.0 uM, Number of replicates 2.0, Standard deviation 1.4478420270377552 %",18.7%
CCCC[C@H](N)C(=O)N[C@H](C(=O)NCc1ccc(C(N)=O)cc1)c1ccc(OCc2ccccc2)cc1,inhibition,"PRVABC59, Concentration 49.5 uM, Number of replicates 2.0, Standard deviation 4.202595364768841 %",4.08%
same,inhibition,"PRVABC59, Concentration 99.01 uM, Number of replicates 2.0, Standard deviation 1.455996262112855 %",82.9%
same,inhibition,"PRVABC59, Concentration 198.0 uM, Number of replicates 2.0, Standard deviation 0.15670265711308018 %",99.2%
CCCC[C@H](N)C(=O)N[C@@H](C(=O)NCc1ccc(C(N)=O)cc1)c1ccc(OCc2ccccc2)cc1,inhibition,"PRVABC59, Concentration 49.5 uM, Number of replicates 2.0, Standard deviation 2.90329459480482 %",4.12%
same,inhibition,"PRVABC59, Concentration 99.01 uM, Number of replicates 2.0, Standard deviation 3.493094389705784 %",14.2%
same,inhibition,"PRVABC59, Concentration 198.0 uM, Number of replicates 2.0, Standard deviation 4.814160045121922 %",56.8%
CC(C)Cn1cccc(C(=O)Nc2ccnc3ccccc23)c1=O,inhibition,"PRVABC59, Concentration 49.5 uM, Number of replicates 2.0, Standard deviation 2.895437242130631 %",20.1%
same,inhibition,"PRVABC59, Concentration 99.01 uM, Number of replicates 2.0, Standard deviation 37.62280174563721 %",0.798%
same,inhibition,"PRVABC59, Concentration 198.0 uM, Number of replicates 2.0, Standard deviation 2.6549790189575497 %",10.2%
CCn1c(=O)c(N2CC[C@@H](CO)C2)nc2ccccc21,inhibition,"PRVABC59, Concentration 49.5 uM, Number of replicates 2.0, Standard deviation 1.0667198770713235 %",20.2%
same,inhibition,"PRVABC59, Concentration 99.01 uM, Number of replicates 2.0, Standard deviation 2.3733193853793706 %",36.2%
same,inhibition,"PRVABC59, Concentration 198.0 uM, Number of replicates 2.0, Standard deviation 1.8335969585925045 %",55.9%
CCn1ccnc(N2CC[C@@H](CO)C2)c1=O,inhibition,"PRVABC59, Concentration 49.5 uM, Number of replicates 2.0, Standard deviation 1.691792032316267 %",9.83%
same,inhibition,"PRVABC59, Concentration 99.01 uM, Number of replicates 2.0, Standard deviation 1.0699999134098355 %",17.4%
same,inhibition,"PRVABC59, Concentration 198.0 uM, Number of replicates 2.0, Standard deviation 1.0674090623381738 %",29.5%
O=c1c(N2CC[C@H](CO)C2)nccn1C1CC1,inhibition,"PRVABC59, Concentration 49.5 uM, Number of replicates 2.0, Standard deviation 2.4909219053667124 %",11.8%
same,inhibition,"PRVABC59, Concentration 99.01 uM, Number of replicates 2.0, Standard deviation 2.8453613913030793 %",19.9%
same,inhibition,"PRVABC59, Concentration 198.0 uM, Number of replicates 2.0, Standard deviation 1.2782808722061834 %",35.4%
N[C@H]1CCN(c2cccc(CNC(=O)c3ccc4[nH]c(=O)[nH]c4c3F)n2)C1,inhibition,"PRVABC59, Concentration 49.5 uM, Number of replicates 2.0, Standard deviation 1.7942103071905888 %",0.083%
same,inhibition,"PRVABC59, Concentration 99.01 uM, Number of replicates 2.0, Standard deviation 0.9354948212956848 %",1.95%
same,inhibition,"PRVABC59, Concentration 198.0 uM, Number of replicates 2.0, Standard deviation 18.65130084254076 %",51.2%
O=Cc1ccc(N2CCC(C(=O)N3CCN(c4cccc(O)c4)CC3)CC2)cc1,inhibition,[1],36.7%
N#CC1(c2ccccc2)CCN(C(=O)C2CCN(c3ccc(C=O)cc3)CC2)CC1,inhibition,[1],12.6%
NC(=O)C1(N2CCCCC2)CCN(C(=O)C2CCN(c3ccc(C=O)cc3)CC2)CC1,inhibition,[1],55.7%
